Measurements taken from PubChem BioAssay (NCATS).
Records with an inconclusive call do not appear. Entries that show only a call come without a potency. Active and inactive are the calls of the source. Calls follow the shape of the dose curve; as a rule, active = well fitted curve in the direction sought with a large enough effect; inconclusive = small, poorly fitted or top-dose-only effect, or another doubt; inactive = no such curve, though single readings can be large; an effect the other way counts as inactive or inconclusive.

Assays:
[1] = P-glycoprotein substrates identified in KB-3-1 adenocarcinoma cell line, qHTS therapeutic library screen (AID 1346986); settings: KB-3-1 parental cells viability, CellTiter-Glo, 72 h; series mostly up to 44.5 µM; also: nearly all actives have a fitted effect of over 60% in size;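 also: potency is for cytotoxicity meaning loss of cell viability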
Method in brief: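 In 1536-well format, 500 cells/well received pinned compound titrations and were incubated 72 h, 5% CO2. Viability was read by CellTiter-Glo; cytotoxic if AC50 < 10 uM and efficacy >50%.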

[2] = P-glycoprotein substrates identified in KB-8-5-11 adenocarcinoma cell line, qHTS therapeutic library screen (AID 1346987); settings: KB-8-5-11 (P-gp overexpressing) viability, CellTiter-Glo, 72 h; series mostly up to 44.5 µM; also: nearly all actives have a fitted effect of over 65% in size
Method in brief: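 Compounds are pinned in dose-response onto KB-8-5-11 cells (500 cells/well, colchicine-free medium) and left 72 h at 37 degree C. CellTiter-Glo luminescence then yields AC50 values.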
Potency is read from the fitted curve at half-maximal effect.

SMILES	Potency [1]	Potency [2]
N#Cc1cc(-c2ccnc(Nc3ccc(N4CCOCC4)cc3)n2)ccc1OC1CCOCC1	13 µM (active)	16.4 µM (active)
COc1ccc(NC(=O)C2C[C@H](C)CC[C@H]2C(C)C)cc1 (stereo partly specified)	inactive	inactive
C=C1C(=O)O[C@@H]2[C@H]1CCC(C)=C(CCC(=O)O)[C@@]2(C)O	inactive	inactive
C=C[C@]1(C)C[C@H](O)[C@H]2C(=C)C(=O)O[C@@H]2[C@H]1C(=C)CO	inactive	inactive
N#Cc1ccnc(Nc2cc(C3CCN(C4COC4)CC3)cc(N3CCC(F)(F)C3)n2)c1	6.51 µM (active)	16.4 µM (active)
C=CC(=O)N1CC(N2CCN(C(=O)CNc3cc(C4CC4)c(Cl)cc3O)CC2)C1	inactive	inactive
COc1cc2c(cc1O)C1(Cc3ccc4c(c3C1O)OCO4)[N+](C)([O-])CC2 (stereo unspecified)	inactive	inactive
CCOC(=O)CCNc1cc(N2CCc3ccccc3CC2)nc(-c2cccnc2)n1	inactive	inactive
COC1CC(O[C@H]2CC[C@]3(C)C4CC[C@@]5(C)C(=O)[C@]4(CC[C@@H]3C2)CC[C@@H]5C2=CC(=O)OC2)OC(C)C1OC1OC(COC2OC(CO)C(O)C(O)C2O)C(O)C(O)C1O (stereo partly specified)	3.48 µM (active)	2.19 µM (active)
CO[C@H]1O[C@@H]2O[C@@]3(C)CCC4[C@H](C)CCC([C@H]1C)[C@]42OO3 (stereo partly specified)	inactive	inactive
C=C(C)C(=O)O[C@H]1[C@H]2C(=C)C(=O)O[C@@H]2/C=C(\CO)CC/C=C(/C=O)[C@@H]1O	inactive	inactive
CCC(C)C1NC(=O)C(Cc2ccccc2)NC(=O)C(CCCCCC(=O)C(O)CO)NC(=O)C2CCCCN2C1=O (stereo unspecified)	inactive	inactive
C=C(C)C1CCC2(C(=O)O)CCC3(C)C(CCC4C5(C)C(C=O)C(O)C(C)(C)C5CCC43C)C12 (stereo unspecified)	inactive	inactive
CC(=O)O[C@@H]1CC2C(C)(C)C(=O)C=C[C@]2(C)C2CC[C@@]3(C)[C@H](c4ccoc4)OC(=O)[C@H]4O[C@]43[C@@]21C (stereo partly specified)	inactive	inactive
COc1cc(O)cc(/C=C/c2cccc(O)c2)c1	inactive	inactive
CC1OC(=O)C[C@@H]2C(C(=O)O)=CO[C@@H](O[C@H]3O[C@H](CO)[C@@H](O)[C@H](O)[C@H]3O)[C@H]12 (stereo partly specified)	inactive	inactive

SMILES	Potency [1]	Potency [2]
CC(C)(CO)c1cc2cc(NC(=O)C3(c4ccc5c(c4)OC(F)(F)O5)CC3)c(F)cc2n1CC(O)CO (stereo unspecified)	inactive	inactive
COc1cc(F)c(C(C)C)cc1-c1ccc(C(F)(F)F)cc1CN1C(=O)OC(c2cc(C(F)(F)F)cc(C(F)(F)F)c2)C1C (stereo unspecified)	inactive	inactive
CCN(CC)C(=O)C(c1ccccc1)N1CCN(c2ccc(NC(=O)c3ccccc3-c3cccnc3)cc2F)CC1 (stereo unspecified)	inactive	inactive
CC(C)C[C@H](CO)Nc1nc(S[C@@H](C)c2ccccc2)nc2nc(N)sc12	inactive	inactive
O=C(Cc1c(F)cccc1F)Nc1cc(OCc2ccc(Cl)cc2)ccn1	inactive	inactive
Cc1c(F)ccc(C(=O)Nc2cc([N+](=O)[O-])ccc2N2CCN(C)CC2)c1Cl	inactive	inactive
Nc1nc(Nc2ccc3c(c2)CCC(N2CCCC2)CC3)nn1-c1cc2c(nn1)-c1ccccc1CCC2 (stereo unspecified)	11.6 µM (active)	14.6 µM (active)
C=C1C(OC2OC(CO)C(O)C(O)C2O)CC2C(C)(C)C(O)CCC2(C)C1CC/C(C)=C\COC(=O)CC(=O)O (stereo unspecified)	inactive	inactive
C[C@H](Nc1cc2c(-c3ccc4c(c3)OCO4)noc2cn1)c1ccccc1	inactive	inactive
CC(=O)OCC(=O)[C@@]12O[C@@H]1C[C@H]1[C@@H]3CC=C4C[C@@H](O)CC[C@]4(C)[C@H]3CC[C@@]12C	inactive	inactive
CC(=O)OC1C(O)CC2(C)C(CCC3(C)C2CC=C2C4C5(CCC(CO[C@@H]6O[C@H](CO)[C@@H](O)[C@H](O)[C@H]6O)(OC5=O)C4(C)O)C(O)CC23C)C1(C)C (stereo partly specified)	inactive	inactive
C=C1C(=O)OC[C@@H]1C/C=C(\C)CC1CC(C)C(=O)O1 (stereo partly specified)	inactive	inactive
C=CC(C)(C)c1[nH]c2ccccc2c1C[C@@H]1NC(=O)[C@H](C)NC1=O	–	inactive
COc1ccc(C(=O)O[C@H]2C=COC=C3C=C4C(=O)N(C)C(=S)C(=O)N4[C@@H]32)cc1Oc1cc(C=O)ccc1O	inactive	inactive
NC(=O)c1ccccc1Nc1ccnc(Nc2cccc(O)c2)n1	1.3 µM (active)	8.2 µM (active)
